These results are taken from PubChem BioAssay.

Experiment [1] is described as follows: inhibitors of TNFa-induced NFkB p65 translocation, primary screen, imaging, HUVEC, MLSMR starter and 10KST1 sets (AID 438;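 active means inhibition above 20% together with a positive visual image hit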;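 further: compound added about 3h40 before a 20 min TNFalpha stimulation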;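 on inhibition: signal is the nuclear over cytoplasmic p65 intensity ratio per well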). As to conditions: HUVEC TNFa-induced p65 nuclear translocation; cell count: measured here: nuclei count (cytotoxicity indicator), at 2.08 µM; inhibition: at 2 µM, stronger effect = higher value, 0% TNFa-plus-vehicle, 100% no-TNFa wells.
Experiment [2] is described as follows: inhibitors of mutant huntingtin aggregation, primary screen, imaging, exon1htt(103Q)mCFP cells, high-content imaging (AID 483;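 active means visual image review flags a hit and inhibition of aggregation exceeds 20%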;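 further: compound exposure lasted 3 days before fixation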;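 on nuclei count: percent of the per-plate median nuclei count of sample wells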). The settings on record: exon1htt(103Q)mCFP cell line, aggregate imaging, at 2 µM; inhibition of aggregation: stronger effect = higher value; nuclei count: measured here: cell count, toxicity.
A short description of experiment [3]: inhibitors of E-selectin induction by TNFa, primary screen, imaging, HUVEC, immunofluorescence, MLSMR starter and 10KST1 sets (AID 487;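 active means visually confirmed hit in the image check and inhibition above 20%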;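 on inhibition: signal is fraction of cell area covered by stained E-selectin grains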;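 on nuclei count: 100% = median nuclei count of all wells on the same plate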). The settings on record: HUVEC TNFalpha-induced E-selectin immunofluorescence imaging, at 2 µM; inhibition: stronger effect = higher value; nuclei count: measured here: cell number, toxicity.
Experiment [4] deals with Voltage-gated potassium channel subunit beta-2 (Rattus norvegicus) (UniProt P62483). Put plainly: KvBeta enzyme negative modulators, primary screen, biochemical, NADPH fluorescence (AID 622;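 active means fluorescence slope higher than the sample average by over 3 SD, cut at about -0.22 in these data, passing the limit was not always enough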;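 further: slope of raw intensity against log time taken from 70 to 1610 s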). As to conditions: recombinant KvBeta, 4-cyanobenzaldehyde reduction, at 10 µM, stronger effect = higher value.
For experiment [5] the target is unchanged. Kind of experiment: KvBeta positive modulators, primary screen, biochemical, NADPH fluorescence (AID 623;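 active means NADPH fluorescence slope more negative than the mean of all samples by about 3 SD, 99.7% confidence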;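 further: fluorescence intensity change per second fitted from 20 to 320 s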). As to conditions: Recombinant KvBeta, NADPH fluorescence decrease slope, 10 min; at 10 µM; stronger effect = lower value.
For experiment [6], the target named is Alpha-2C adrenergic receptor (Homo sapiens) (UniProt P18825). Kind of experiment: modulators of alpha2C/GIRK thallium flux, primary screen, cell-based, HEK293 alpha2C/GIRK1/2 (AID 624).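 Further: slope of fluorescence ratio to pre-addition baseline per second over 15 to 24 s.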 As to conditions: thallium flux BTC fluorescence, at 10 µM, actives lie on both sides.
Experiment [7] in a line: inhibitors of Sendai virus-induced IRF3 signaling, primary screen, TLR/RLR signaling modifier project, cell-based, Sendai virus stimulus, luciferase, 10K MLSCN set (AID 602276;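 active means inhibition at or above 50% at 10 µM; inactive means inhibition below 50%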;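 further: firefly luciferase from ISG56 promoter only with Renilla not read in this screen; 0% = Sendai virus plus DMSO and 100% = medium plus DMSO without virus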). The settings on record: HEK293 RL24 IRF3 luciferase reporter, at 10 µM, stronger effect = higher value. For orientation: Reporter assays use an easily measured gene product as a stand-in for the process of interest.

Experiment [8] is described as follows: inhibitors of poly I:C-induced TLR3 signaling, primary screen, cell-based, poly I:C stimulus, luciferase, 10K MLSCN set (AID 602277;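 active means inhibition of the reporter signal at or above 50%; inactive means inhibition below 50%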). The settings on record: HEK293-TLR3 RL24 IRF3 luciferase reporter, at 10 µM, stronger effect = higher value.

Activity calls are given as the source filed them.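 How the source made its calls, unless noted: active means fluorescence slope after compound addition differing from the mean of all screened samples at 99.7% confidence, in either direction; inactive means the rest.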

Sequence of Voltage-gated potassium channel subunit beta-2 (Rattus norvegicus) (P62483 whole entry, looked up): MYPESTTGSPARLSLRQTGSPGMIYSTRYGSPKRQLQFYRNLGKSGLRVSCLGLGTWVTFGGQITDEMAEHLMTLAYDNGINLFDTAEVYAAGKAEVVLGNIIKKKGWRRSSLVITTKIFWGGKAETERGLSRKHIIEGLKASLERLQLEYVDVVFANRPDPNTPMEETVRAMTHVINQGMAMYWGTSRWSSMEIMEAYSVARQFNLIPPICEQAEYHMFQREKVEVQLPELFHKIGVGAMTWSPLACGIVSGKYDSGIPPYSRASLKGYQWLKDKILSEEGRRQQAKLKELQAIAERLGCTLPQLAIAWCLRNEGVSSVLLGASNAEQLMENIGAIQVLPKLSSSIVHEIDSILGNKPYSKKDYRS
Sequence of Alpha-2C adrenergic receptor (Homo sapiens) (P18825 whole entry, looked up): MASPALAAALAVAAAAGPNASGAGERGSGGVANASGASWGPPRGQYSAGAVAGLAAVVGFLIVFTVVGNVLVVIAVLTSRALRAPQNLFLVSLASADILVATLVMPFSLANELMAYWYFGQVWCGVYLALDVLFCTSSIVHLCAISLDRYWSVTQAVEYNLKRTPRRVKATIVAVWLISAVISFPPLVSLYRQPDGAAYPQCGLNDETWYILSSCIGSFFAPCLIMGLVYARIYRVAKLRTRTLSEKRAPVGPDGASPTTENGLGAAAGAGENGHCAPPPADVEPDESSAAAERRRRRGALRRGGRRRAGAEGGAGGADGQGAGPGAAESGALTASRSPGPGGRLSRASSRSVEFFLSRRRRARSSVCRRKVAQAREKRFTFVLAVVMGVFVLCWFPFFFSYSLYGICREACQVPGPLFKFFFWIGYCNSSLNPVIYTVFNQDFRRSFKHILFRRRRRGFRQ

As usually defined, the inhibition is the relative decrease from the control value, in per cent. For the molecule `CCCCc1nccn1CCn1ccnc1CCCC`, in experiment [1], the cell count turned out to be 514. In addition, the inhibition is -5% (inactive) in experiment [1], -75% (inactive) in experiment [3], 26.7% (inactive) in experiment [7] and 25.7% (inactive) in experiment [8]. The inhibition of aggregation in experiment [2] was 53.1% (active). In addition, the nuclei count in experiment [2] amounted to 75%; in experiment [3], 108%. Moreover, the fluorescence slope in experiment [4] was -0.489 (inactive). For the same molecule, the NADPH fluorescence slope in experiment [5] is 1.9e-05 (inactive). For the same molecule, the slope in experiment [6] is 0.00472 (inactive).
As for `OC1(c2cccc(C(F)(F)F)c2)CCN(c2ccc(-c3ccccc3)nn2)CC1`, the cell count in experiment [1] amounted to 853. For the same molecule, the inhibition in experiment [1] is 4.3% (inactive); in experiment [3] it was -25.2% (inactive); in experiment [7], -40.7% (inactive); in experiment [8] it was -99% (inactive). The inhibition of aggregation in experiment [2] was -13.4% (inactive). The values for the nuclei count in experiment [2] and in experiment [3] were 96.8% and 106%, respectively. The fluorescence slope in experiment [4] is -0.456 (inactive). The NADPH fluorescence slope in experiment [5] was -4.5e-05 (inactive). Moreover, the slope in experiment [6] was 0.00688 (inactive).
On to `CCOC(=O)c1oc2ccccc2c1NC(=O)COC`, for which the cell count in experiment [1] came to 602. For the same molecule, the inhibition in experiment [1] is -1.8% (inactive); in experiment [3], 66.5% (inactive); in experiment [7], -14.3% (inactive); in experiment [8] it was 4.92% (inactive). Also, the inhibition of aggregation in experiment [2] is 15.5% (inactive). Moreover, the nuclei count in experiment [2] was determined as 92.3%; in experiment [3], 59.1%. The fluorescence slope in experiment [4] was -0.486 (inactive). The NADPH fluorescence slope in experiment [5] was -1.7e-05 (inactive). Moreover, in experiment [6], the slope was 0.00552 (inactive).
In the case of `CN(C)/C=C1\N=C(c2ccc3c(c2)OCO3)OC1=O`, the cell count in experiment [1] was 462. Moreover, the inhibition was 15.8% (inactive) in experiment [1], 46.5% (inactive) in experiment [3], -20.5% (inactive) in experiment [7] and -55.4% (inactive) in experiment [8]. Also, the inhibition of aggregation in experiment [2] was -17.4% (inactive). The nuclei count in experiment [2] was 104%; in experiment [3] it was 108%. Further, the fluorescence slope in experiment [4] is -0.451 (inactive). In addition, the NADPH fluorescence slope in experiment [5] was 1.5e-05 (inactive). The slope in experiment [6] was 0.0038 (inactive).
In the case of `COCc1nnc(NC(=O)c2ccc(S(=O)(=O)N(C)c3ccccc3)cc2)o1`, the cell count in experiment [1] was determined as 716. Also, the inhibition in experiment [1] is 2.4% (inactive); in experiment [3], -21% (inactive); in experiment [7], 13.8% (inactive); in experiment [8] it was 7.35% (inactive). Further, in experiment [2], the inhibition of aggregation is -2% (inactive). Also, the figures for the nuclei count in experiment [2] and in experiment [3] were 116% and 107%, respectively. The fluorescence slope in experiment [4] is -0.575 (inactive). Further, in experiment [5], the NADPH fluorescence slope is 1.3e-05 (inactive). In experiment [6], the slope was 0.00656 (inactive).
For `CC(NC(=O)Nc1ccccc1)C(c1cccs1)N1CCOCC1` (centres undefined), the cell count in experiment [1] came out at 606. In addition, the inhibition was -0.5% (inactive) in experiment [1], -2.9% (inactive) in experiment [3], 1.55% (inactive) in experiment [7] and 31% (inactive) in experiment [8]. Also, the inhibition of aggregation in experiment [2] was -6.2% (inactive). The nuclei count came out at 97.6% in experiment [2] and 111% in experiment [3]. In addition, in experiment [4], the fluorescence slope is -0.6 (inactive). The NADPH fluorescence slope in experiment [5] is -9.3e-06 (inactive). Besides, the slope in experiment [6] is 0.00654 (inactive).
With `CC(C)Cn1c(=O)c(C2=NS(=O)(=O)c3ccccc3N2)c(O)c2ccccc21`, the cell count in experiment [1] is 407. For the same molecule, the inhibition is -0.4% (inactive) in experiment [1], -61.6% (inactive) in experiment [3], 15.1% (inactive) in experiment [7] and 18% (inactive) in experiment [8]. Moreover, the inhibition of aggregation in experiment [2] is 10.3% (inactive). Further, the figures for the nuclei count in experiment [2] and in experiment [3] were 93.8% and 125%, respectively. Also, the fluorescence slope in experiment [4] is -0.353 (inactive). For the same molecule, the NADPH fluorescence slope in experiment [5] is -0.000128 (inactive). In experiment [6], the slope was 0.00697 (inactive).
As to `Cc1ccc(-c2noc(CCC(=O)NCCc3ccccc3Cl)n2)cc1`, in experiment [1], the cell count came to 287. For the same molecule, the inhibition was -1.2% (inactive) in experiment [1], 5.2% (inactive) in experiment [3], 10.3% (inactive) in experiment [7] and 21.8% (inactive) in experiment [8]. Moreover, in experiment [2], the inhibition of aggregation is 19.9% (inactive). The nuclei count was found to be 91% in experiment [2] and 88.4% in experiment [3]. Also, the fluorescence slope in experiment [4] is -0.409 (inactive). The NADPH fluorescence slope in experiment [5] is -3.6e-05 (inactive). In addition, in experiment [6], the slope was 0.00258 (inactive).
For the molecule `COc1ccc(CNc2nc(NCc3ccc(OC)cc3)n(S(C)(=O)=O)n2)cc1`, the cell count in experiment [1] was found to be 292. Further, the inhibition in experiment [1] is -0.9% (inactive); in experiment [3], 47% (inactive); in experiment [7] it was 2.7% (inactive); in experiment [8], -1.73% (inactive). In addition, the inhibition of aggregation in experiment [2] was 26% (inactive). For the same molecule, the nuclei count is 86.3% in experiment [2] and 95.3% in experiment [3]. The fluorescence slope in experiment [4] is -0.626 (inactive). In addition, the NADPH fluorescence slope in experiment [5] is -1.8e-05 (inactive). The slope in experiment [6] was 0.00366 (inactive).
For the molecule `O=C(/C=N/O)NCc1ccncc1`, the cell count in experiment [1] stood at 420. For the same molecule, the inhibition in experiment [1] was 1.2% (inactive); in experiment [3] it was 28.2% (inactive); in experiment [7], 8.28% (inactive); in experiment [8], 11.3% (inactive). Besides, in experiment [2], the inhibition of aggregation is 0.7% (inactive). Also, the nuclei count in experiment [2] was 98.3%; in experiment [3] it was 88%. Also, the fluorescence slope in experiment [4] is -0.606 (inactive). Also, the NADPH fluorescence slope in experiment [5] was -2.2e-05 (inactive). The slope in experiment [6] is 0.00648 (inactive).
Regarding `CCn1c(C)cc(=S)c2ccccc21`, the cell count in experiment [1] turned out to be 587. The inhibition in experiment [1] is -5.3% (inactive); in experiment [3] it was -56.4% (inactive); in experiment [7], 1.4% (inactive); in experiment [8] it was 12.6% (inactive). Moreover, the inhibition of aggregation in experiment [2] was -16.1% (inactive). In addition, the values for the nuclei count in experiment [2] and in experiment [3] were 105% and 90.4%, respectively. The fluorescence slope in experiment [4] is -0.611 (inactive). For the same molecule, the NADPH fluorescence slope in experiment [5] was -2.2e-05 (inactive). Also, in experiment [6], the slope is 0.00608 (inactive).
As to `CCCS(=O)(=O)Nc1c(C(=O)O)[nH]c2ccccc12`, in experiment [1], the cell count worked out at 665. Further, the inhibition in experiment [1] was -11.9% (inactive); in experiment [3], -79.9% (inactive); in experiment [7], 12.6% (inactive); in experiment [8], 29% (inactive). The inhibition of aggregation in experiment [2] was -26.1% (inactive). The nuclei count in experiment [2] is 108%; in experiment [3], 147%. Also, in experiment [4], the fluorescence slope was -0.415 (inactive). Besides, the NADPH fluorescence slope in experiment [5] is -3.3e-05 (inactive). Further, the slope in experiment [6] was 0.00314 (inactive).
For the molecule `CC(C)(C)C(=O)CNS(=O)(=O)c1ccc(S(=O)(=O)NC2CCCC2)cc1`, in experiment [1], the cell count was 479. In addition, the inhibition is 6% (inactive) in experiment [1], -35.9% (inactive) in experiment [3], 9.9% (inactive) in experiment [7] and 22.1% (inactive) in experiment [8]. Further, in experiment [2], the inhibition of aggregation was 2.6% (inactive). Further, the nuclei count amounted to 113% in experiment [2] and 94.4% in experiment [3]. The fluorescence slope in experiment [4] was -0.47 (inactive). Also, the NADPH fluorescence slope in experiment [5] was 2.8e-05 (inactive). For the same molecule, the slope in experiment [6] is 0.00543 (inactive).
In the case of `CC(C)CCn1c(=O)c2ccccc2n2c(CN(C)Cc3ccccc3)nnc12`, the cell count in experiment [1] is 486. In addition, the inhibition in experiment [1] was -14.2% (inactive); in experiment [3], -78.1% (inactive); in experiment [7], 8.18% (inactive); in experiment [8] it was 26.3% (inactive). The inhibition of aggregation in experiment [2] is 0.2% (inactive). Further, the nuclei count in experiment [2] was found to be 101%; in experiment [3], 170%. Moreover, the fluorescence slope in experiment [4] was -0.537 (inactive). The NADPH fluorescence slope in experiment [5] is 1.9e-05 (inactive). Further, the slope in experiment [6] was 0.00576 (inactive).
